Reference: PubChem BioAssay (EPA / NIEHS)
Active and inactive are the calls of the source. Rule for the calls: active = hit-call score of the fitted dose curve at least 0.9, where 1 is the maximum; inactive = score below 0.9.

test: CCTE_Harrill_HTTr_Viability_MCF7: CCTE's 6-hour Cell Viability Assessment for the High-Throughput Transcriptomics (HTTr) Platform, in MCF-7 cells cultured in DMEM + 10% fetal bovine serum, Harrill Lab (AID 2284010)
Outline: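 Membrane integrity was scored by high-content imaging of propidium iodide dye exclusion after a 6 h exposure across an eight-point dilution series. Data were fitted bidirectionally relative to DMSO as negative control and baseline.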

SMILES | AC50 | outcome
CCCCCCCCCCCCCCCC[n+]1ccccc1 | 77.1 µM (active) | –
CCCCC(CC)COC(=O)c1ccccc1 (stereo not drawn) | – | inactive
OC1CCCCCCCCCCC1 | – | inactive
CC1(C)[C@H]2CC[C@]1(C)C(=O)C2 | – | inactive
O=C(Nc1cccc(C(F)(F)F)c1)c1cc(Br)cc(Br)c1O | – | inactive
CN(C)c1ccc(C(=N)c2ccc(N(C)C)cc2)cc1 | – | inactive
O=C(/C=C/C=C/c1ccc2c(c1)OCO2)N1CCCCC1 | – | inactive
CC1(C)O[C@@H]2C[C@H]3[C@@H]4C[C@H](F)C5=CC(=O)C=C[C@]5(C)[C@@]4(F)[C@@H](O)C[C@]3(C)[C@]2(C(=O)CO)O1 | – | inactive
c1ccc(-c2ccccn2)nc1 | – | inactive
CCCCCC/C=C\CCCCCCCC(=O)O | – | inactive
NC(=O)OCC(COC(N)=O)c1ccccc1 | – | inactive
O=c1[nH]nc(-c2ccc([N+](=O)[O-])o2)o1 | – | inactive
O=C1c2cccc(O)c2C(=O)c2c(O)cc(CO)cc21 | – | inactive
Cc1cnc(NC(=O)C2=C(O)c3ccccc3S(=O)(=O)N2C)s1 | – | inactive
NC(=O)N=NC(N)=O | – | inactive
CCN(Cc1cccc(S(=O)(=O)O)c1)c1ccc(C(=C2C=CC(=[N+](CC)Cc3cccc(S(=O)(=O)[O-])c3)C=C2)c2ccccc2)cc1 | – | inactive
O=C(O)CCCC[C@@H]1SC[C@@H]2NC(=O)N[C@@H]21 | – | inactive

SMILES | AC50 | outcome
Cn1c([N+](=O)[O-])cnc1COC(N)=O | – | inactive
C[C@]12C=CC(=O)C=C1CC[C@@H]1[C@@H]2[C@@H](O)C[C@@]2(C)[C@H]1CC[C@]2(O)C(=O)CO | – | inactive
CC(=O)OCC(=O)[C@@]12N=C(C)O[C@@H]1C[C@H]1[C@@H]3CCC4=CC(=O)C=C[C@]4(C)[C@H]3[C@@H](O)C[C@@]12C | – | inactive
C1CN(SSN2CCOCC2)CCO1 | – | inactive
COc1ccc(-c2coc3cc(O)ccc3c2=O)cc1 | – | inactive
O=C(C(Cl)Cl)N1CCOC12CCCCC2 | – | inactive
O=C1CCCCCCCCCCC(=O)OCCO1 | – | inactive
NC(=O)c1ccccc1O | – | inactive
O=C1CCCC1 | – | inactive
COC(=O)C1=C(C)NC(C)=C(C(=O)OCC(C)C)C1c1ccccc1[N+](=O)[O-] (stereo not drawn) | – | inactive
Cc1ccc(C(C)(C)C)cc1 | – | inactive
CCC(=O)Oc1ccc(/C(CC)=C(\CC)c2ccc(OC(=O)CC)cc2)cc1 | – | inactive
C=C1C2CCC(C2)C1(C)C (stereo not drawn) | – | inactive
CC[C@H]1OC(=O)[C@H](C)[C@@H](O[C@H]2C[C@@](C)(OC)[C@@H](O)[C@H](C)O2)[C@H](C)[C@@H](O[C@@H]2O[C@H](C)C[C@H](N(C)C)[C@H]2O)[C@](C)(O)C[C@@H](C)C(=NOCOCCOC)[C@H](C)[C@@H](O)[C@]1(C)O | – | inactive
O=Cc1ccc(CO)o1 | – | inactive
O=C1C=CC(=O)O1 | – | inactive
